The panel holds about 79,000 compounds, 15% with a hit somewhere; the sample as a whole holds those more often. Values without a mark were called inactive. Activity calls are given as the source filed them. Cut-off read from the data, not from the text of the source: active = growth inhibition above about 70%; inactive = the rest.
Key:
[1] = NCI Yeast Anticancer Drug Screen. Data for the rad50 strain (AID 155);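 note: 0% = growth of vehicle-only cultures of the same strain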; conditions: S. cerevisiae rad50 strain growth inhibition, active compounds read high
Procedure, shortened: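 Readout: growth inhibition relative to vehicle-treated cultures. Compound exposure was carried out in a genetically defined yeast strain deficient in DNA damage repair.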

[2] = NCI Yeast Anticancer Drug Screen. Data for the mec2-1 strain (AID 157); conditions: S. cerevisiae mec2-1 strain, active compounds read high
Procedure, shortened: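 Each compound was tested on mec2-1 yeast, a strain altered in DNA damage repair or cell cycle control. Growth inhibition is reported relative to vehicle.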

[3] = NCI Yeast Anticancer Drug Screen. Data for the sgs1 mgt1 strain (AID 161);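 note: 0% = growth of cultures given vehicle only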; conditions: S. cerevisiae sgs1 mgt1 strain, active compounds read high
Procedure, shortened: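 Genetically altered yeast, compound exposure, growth inhibition relative to vehicle.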

[4] = NCI Yeast Anticancer Drug Screen. Data for the cln2 rad14 strain (AID 165);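 note: 0% = growth equal to vehicle treated cultures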; conditions: S. cerevisiae cln2 rad14 strain, active compounds read high
Procedure, shortened: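 Test compounds were added to cln2 rad14 yeast cultures; inhibition of growth was then determined by comparison with vehicle treatment.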

[5] = NCI Yeast Anticancer Drug Screen. Data for the bub3 strain (AID 167); conditions: S. cerevisiae bub3 mutant strain, active compounds read high
Procedure, shortened: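 Readout: yeast growth inhibition, expressed relative to vehicle-only wells. The test organism is a mutant strain from a panel with lesions in DNA repair or checkpoint genes.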

[6] = NCI Yeast Anticancer Drug Screen. Data for the mlh1 rad18 strain (AID 175); conditions: S. cerevisiae mlh1 rad18 strain growth inhibition, active compounds read high
Procedure, shortened: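 Inhibition values reflect reduced growth of mutant yeast versus vehicle-treated controls following compound exposure; the mutations affect DNA damage repair.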

[7] = at 5.0 µM (retest, dose inferred, filed as 0.5)
[8] = at 50.0 µM (retest, dose inferred, filed as 5.0)

| Compound | growth inhibition [1, 7] | growth inhibition [1, 8] | growth inhibition ([1]; at 50.0 µM) | growth inhibition [2, 7] | growth inhibition [2, 8] | growth inhibition ([2]; at 50.0 µM) | growth inhibition [3, 7] | growth inhibition [3, 8] | growth inhibition ([3]; at 50.0 µM) | growth inhibition [4, 7] | growth inhibition [4, 8] | growth inhibition ([4]; at 50.0 µM) | growth inhibition [5, 7] | growth inhibition [5, 8] | growth inhibition ([5]; at 50.0 µM) | growth inhibition [6, 7] | growth inhibition [6, 8] | growth inhibition ([6]; at 50.0 µM) |
| --- | --- | --- | --- | --- | --- | --- | --- | --- | --- | --- | --- | --- | --- | --- | --- | --- | --- | --- |
| NC1OC(COC(=O)c2ccccc2)C(O)C(OC(=O)c2ccccc2)C1OC(=O)c1ccccc1 (stereo not given) | 0% | 97% (active) | 97% (active) | 2% | 98% (active) | 96.8% (active) | 11% | 98% (active) | 97.7% (active) | 11% | 97% (active) | 95.3% (active) | -1% | 98% (active) | 93.8% (active) | – | – | – |
| CC(/C=C/c1ccc(Cl)cc1)=N\NC(N)=S | 11% | 44% | 68.2% | -1% | 29% | 69% | 1% | 59% | 49.4% | 12% | 32% | 47.1% | 1% | 38% | 50% | 16% | 54% | 60.5% |
| O=C(CC(O)(c1ccccc1)c1ccc(Cl)cc1)NC(=O)c1ccccc1O (stereo not given) | 45% | 93% (active) | 85% (active) | 40% | 98% (active) | 89% (active) | 48% | 97% (active) | 91.6% (active) | 42% | 99% (active) | 89% (active) | 50% | 99% (active) | 86.8% (active) | 53% | 97% (active) | 86.8% (active) |
| Cc1ccc(O)c(C(c2cc(C)ccc2O)c2ccccc2Cl)c1 | 96% (active) | 99% (active) | 98.2% (active) | 95% (active) | 99% (active) | 99.5% (active) | 91% (active) | 99% (active) | 99.2% (active) | 98% (active) | 99% (active) | 98.6% (active) | 85% (active) | 99% (active) | 98.5% (active) | 97% (active) | 95% (active) | 99% (active) |
| Clc1ccc2nc3c(c(N4CCCCC4)c2c1)CCCC3 | 7% | 99% (active) | 98.8% (active) | 4% | 99% (active) | 99.2% (active) | 13% | 99% (active) | 99.4% (active) | 2% | 99% (active) | 99.2% (active) | 0% | 99% (active) | 97% (active) | 11% | 98% (active) | 99.2% (active) |
| CCC[CH2][Sn]([CH2]CCC)([O]C(=O)c1cccc(F)c1F)[O]C(=O)c1cccc(F)c1F | 73% (active) | 73% (active) | 86.6% (active) | 62% | 62% | 88% (active) | 78% (active) | 78% (active) | 86.5% (active) | 55% | 55% | 88.7% (active) | 62% | 62% | 87.9% (active) | – | – | – |
| CC(=O)OCCC1=CCC2CC1C2(C)C (stereo not given) | -2% | 2% | -22.6% | -40% | 4% | 7.2% | -3% | 4% | -12.8% | -6% | -7% | 23.4% | -10% | -5% | -16.2% | – | – | – |
| O=[N+]([O-])c1cc(Cc2cc([N+](=O)[O-])c3cccnc3c2O)c(O)c2ncccc12 | 96% (active) | 98% (active) | 98.3% (active) | 89% (active) | 98% (active) | 97.2% (active) | 85% (active) | 98% (active) | 98.4% (active) | 65% | 97% (active) | 93.5% (active) | 73% (active) | 98% (active) | 97.4% (active) | 90% (active) | 97% (active) | 97.8% (active) |
| O=C1C=CC(=O)N1c1ccccc1 (tested in a mixture with another compound) | 0% | 20% | 91% (active) | -1% | 32% | 92.8% (active) | 0% | 39% | 94.4% (active) | -3% | 34% | 93.8% (active) | -15% | 77% (active) | 95.2% (active) | -1% | 22% | 77.2% (active) |
| O=C(Nc1ncnc2c1ncn2C1CC(O)C(CO)O1)c1ccccc1 (stereo not given) | 1% | 1% | -2.25% | -2% | 0% | -11.3% | -1% | 1% | -0.05% | -6% | -2% | -23.9% | -2% | -1% | 54.1% | -4% | 4% | -17.8% |
| COc1ccc(C(=O)Nc2ccccc2[N+](=O)[O-])cc1 | -6% | 7% | -1.15% | -16% | -23% | 8.3% | -13% | -11% | 10.4% | -14% | 5% | 48.5% | -15% | 13% | 19.2% | -13% | 0% | 16.2% |
| O=C1OC2(CCCCC2)OC(=O)C1=Cc1ccc([N+](=O)[O-])s1 | 9% | 99% (active) | 56.1% | 6% | 100% (active) | 27.4% | 9% | 99% (active) | 99.8% (active) | 4% | 61% | 10% | 0% | 99% (active) | 22.6% | 14% | 99% (active) | 30.7% |
| CSc1nc2c(c(=O)[nH]1)C1C=C(C)CCC1C(C)(C)C2 (stereo not given) | -5% | 97% (active) | 52.1% | -5% | 97% (active) | 56.1% | 0% | 97% (active) | 56% | -3% | 96% (active) | 69.2% | 10% | 97% (active) | 53.8% | -10% | 97% (active) | 51.6% |
| CN(C)N=Nc1c(-c2ccccc2)n[nH]c1-c1ccccc1 | 95% (active) | 99% (active) | 99.6% (active) | 99% (active) | 100% (active) | 99.5% (active) | 99% (active) | 100% (active) | 99.3% (active) | 99% (active) | 99% (active) | 99.5% (active) | 99% (active) | 99% (active) | 99.5% (active) | – | – | – |
| Cc1ccc2c(c1C)-c1c(ccc(C)c1C)C(=O)C2=O | 13% | 98% (active) | 99.3% (active) | 35% | 99% (active) | 99.4% (active) | 5% | 99% (active) | 99.7% (active) | -14% | 98% (active) | 99.6% (active) | 46% | 98% (active) | 99.5% (active) | – | – | – |
| COc1ccc2c(Cc3cccc([N+](=O)[O-])c3)cncc2c1O | 4% | 68% | 29.8% | -2% | 86% (active) | 35.4% | -6% | 65% | 24% | 4% | 76% (active) | 37.1% | 3% | 91% (active) | 85% (active) | 5% | 92% (active) | 58.8% |
| C(=P(c1ccccc1)(c1ccccc1)c1ccccc1)[P+](c1ccccc1)(c1ccccc1)c1ccccc1 | 98% (active) | 99% (active) | 99.3% (active) | 99% (active) | 100% (active) | 99.3% (active) | 99% (active) | 99% (active) | 99.3% (active) | 98% (active) | 99% (active) | 98.7% (active) | 98% (active) | 99% (active) | 99% (active) | 99% (active) | 99% (active) | 99.2% (active) |
| Cc1cccc(C)c1NC(=O)CSC(N)=O | 4% | 22% | 72.2% (active) | -1% | 24% | 65% | 0% | 22% | 87.2% (active) | 5% | -1% | 56.1% | 4% | 42% | 75.5% (active) | 7% | 26% | 73.2% (active) |
| COc1ccccc1C1(c2ccccc2OC)OC(=O)c2ccccc21 | 3% | 14% | 77.8% (active) | -1% | 12% | 60.6% | 3% | -18% | 80.3% (active) | 1% | 22% | 69% | -2% | 17% | 77.3% (active) | -6% | 33% | 76% (active) |
| O=C1c2ccccc2C(=O)[C@@]23O[C@@]12C1(Oc2cccc4cccc(c24)O1)[C@@H]1O[C@@H]1[C@@H]3O | 79% (active) | 98% (active) | 88.1% (active) | 84% (active) | 99% (active) | 91% (active) | 62% | 99% (active) | 91.2% (active) | 48% | 98% (active) | 88.7% (active) | 56% | 99% (active) | 89.5% (active) | 85% (active) | 98% (active) | 84.9% (active) |
